# Data reported in PubChem BioAssay (EPA / NIEHS).
# Inconclusive results are not listed. Some structures have more than one record in an assay (separate samples or runs), and their calls can disagree. Activity calls are given as the source filed them. How the source made its calls, unless noted: active means hit-call score of the fitted dose curve at least 0.9, where 1 is the maximum; inactive means score below 0.9.
# Experiments:
# [1] = ATG_TAL_CIS: Attagene CIS-FACTORIAL HepG2 Assay for human TAL Basal Promoter (AID 2282966); settings: HepG2 Attagene cis-factorial TAL promoter reporter; actives raise or lower the signal;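 further: background control endpoint measuring basal TAL promoter reporter mRNA not a specific factor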
# Outline: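 Fluorescence of labelled reporter cDNA fragments, resolved by capillary electrophoresis, gave the readout. Human HepG2 liver cells carried transiently transfected cis-element reporter units and were treated for 24 hours; activity was fitted bidirectionally against DMSO.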
# [2] = ATG_TGFb_CIS: Attagene CIS-FACTORIAL HepG2 Assay for human Transforming Growth Factor (TGF) (AID 2282967); settings: HepG2 Attagene CIS TGFb reporter, mRNA transcription; actives raise or lower the signal
# Outline: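 After a 24-hour incubation with compound, transfected HepG2 cells were lysed for RNA; reporter cDNA was amplified, fluorescently end-labeled and separated by CE. DMSO served as baseline for bidirectional fits.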
# [3] = ATG_VDRE_CIS: Attagene CIS-FACTORIAL HepG2 Assay for human Vitamin D Receptor Element (VDRE) (AID 2282968); settings: HepG2 VDRE cis-reporter transcription, actives raise or lower the signal
# Outline: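 HepG2 cells transiently transfected with cis-element reporter units, dosed 24 h; reporter mRNA measured by RT-PCR, 6-FAM labeling, HpaI digestion and capillary electrophoresis. Activity fitted bidirectionally against DMSO baseline.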
# [4] = target: X-box-binding protein 1 (Homo sapiens) (UniProt P17861); test: ATG_Xbp1_CIS: Attagene CIS-FACTORIAL HepG2 Assay for human X-box Binding Protein 1 (XBP1) (AID 2282972); settings: HepG2 XBP1 cis-element reporter, Attagene multiplex; actives raise or lower the signal
# X-box-binding protein 1 (Homo sapiens), sequence (P17861 whole entry, looked up): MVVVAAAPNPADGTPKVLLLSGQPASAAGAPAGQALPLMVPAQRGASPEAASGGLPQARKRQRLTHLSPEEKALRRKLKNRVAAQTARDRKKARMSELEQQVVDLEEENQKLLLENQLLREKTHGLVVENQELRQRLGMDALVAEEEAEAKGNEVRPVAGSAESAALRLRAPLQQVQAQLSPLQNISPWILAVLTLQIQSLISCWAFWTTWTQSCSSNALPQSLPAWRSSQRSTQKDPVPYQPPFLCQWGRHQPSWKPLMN
# Outline: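 HepG2, transient MRTU transfection (cis-promoter driven), 24 h compound exposure. Total RNA → oligo(dT) RT → PCR → 6-FAM labeling → HpaI cut → CE. Bidirectional fit vs DMSO.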
# [5] = ATG_M_19_TRANS: Attagene TRANS-FACTORIAL HepG2 Assay for M19 Transcription Factor (Internal Marker) (AID 2282974; active means hit-call score of the fitted dose curve at least 0.9, where 1 is the maximum); settings: HepG2 Attagene TRANS-FACTORIAL M19 internal marker reporter
# Outline: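 Using RT-PCR and capillary electrophoresis, reporter mRNA from transiently transfected human HepG2 cells was quantified following 24 h exposure; activity was fitted in the positive direction against DMSO.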
# [6] = ATG_GAL4_TRANS: Attagene TRANS-FACTORIAL HepG2 Assay for GAL4 (Internal Marker) (AID 2282976; active means hit-call score of the fitted dose curve at least 0.9, where 1 is the maximum); settings: HepG2 Attagene TRANS GAL4 internal marker reporter
# Outline: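 First, HepG2 cells were transfected with reporter units under GAL4-UAS control. Next, they were treated with chemical for 24 h. Finally, RNA was reverse-transcribed, PCR-amplified, FAM-labelled and resolved by capillary electrophoresis, with induction scored against DMSO.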
# [7] = target: Hepatocyte nuclear factor 4-alpha (Homo sapiens) (UniProt P41235); test: ATG_HNF4a_TRANS: Attagene TRANS-FACTORIAL HepG2 Assay for human Hepatocyte Nuclear Factor 4 alpha (HNF4a) (AID 2282982; active means hit-call score of the fitted dose curve at least 0.9, where 1 is the maximum); settings: HepG2 HNF4a transactivation reporter, mRNA readout
# Hepatocyte nuclear factor 4-alpha (Homo sapiens), sequence (P41235 whole entry, looked up, the tested form may be a part): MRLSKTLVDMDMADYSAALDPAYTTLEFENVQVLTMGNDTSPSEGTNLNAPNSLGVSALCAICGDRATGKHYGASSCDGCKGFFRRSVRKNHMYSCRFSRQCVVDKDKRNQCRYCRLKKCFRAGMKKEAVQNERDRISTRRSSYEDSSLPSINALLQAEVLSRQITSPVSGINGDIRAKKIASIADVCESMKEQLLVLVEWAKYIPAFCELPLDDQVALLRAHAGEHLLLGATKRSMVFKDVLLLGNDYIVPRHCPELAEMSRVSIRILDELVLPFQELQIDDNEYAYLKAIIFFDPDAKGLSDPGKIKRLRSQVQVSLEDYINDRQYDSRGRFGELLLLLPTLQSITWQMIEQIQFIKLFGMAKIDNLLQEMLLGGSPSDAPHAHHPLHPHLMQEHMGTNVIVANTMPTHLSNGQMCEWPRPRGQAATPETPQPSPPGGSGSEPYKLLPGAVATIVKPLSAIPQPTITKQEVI
# Outline: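 HepG2 cells transiently transfected with multiplexed GAL4-UAS reporter units responsive to chimeric NR-GAL4 proteins; compound exposure 24 h. Reporter mRNA quantified by RT-PCR, 6-FAM labelling, HpaI digestion and capillary electrophoresis; gain of signal versus DMSO baseline.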
# [8] = target: Transcriptional activator Myb (Homo sapiens) (UniProt P10242); test: ATG_Myb_CIS: Attagene CIS-FACTORIAL HepG2 Assay for human Myeloblastosis (Myb) Proto-Oncogene Transcription Factor (AID 2282986); settings: HepG2 Attagene CIS-FACTORIAL Myb reporter transcription; actives raise or lower the signal
# Transcriptional activator Myb (Homo sapiens), sequence (P10242 whole entry, looked up): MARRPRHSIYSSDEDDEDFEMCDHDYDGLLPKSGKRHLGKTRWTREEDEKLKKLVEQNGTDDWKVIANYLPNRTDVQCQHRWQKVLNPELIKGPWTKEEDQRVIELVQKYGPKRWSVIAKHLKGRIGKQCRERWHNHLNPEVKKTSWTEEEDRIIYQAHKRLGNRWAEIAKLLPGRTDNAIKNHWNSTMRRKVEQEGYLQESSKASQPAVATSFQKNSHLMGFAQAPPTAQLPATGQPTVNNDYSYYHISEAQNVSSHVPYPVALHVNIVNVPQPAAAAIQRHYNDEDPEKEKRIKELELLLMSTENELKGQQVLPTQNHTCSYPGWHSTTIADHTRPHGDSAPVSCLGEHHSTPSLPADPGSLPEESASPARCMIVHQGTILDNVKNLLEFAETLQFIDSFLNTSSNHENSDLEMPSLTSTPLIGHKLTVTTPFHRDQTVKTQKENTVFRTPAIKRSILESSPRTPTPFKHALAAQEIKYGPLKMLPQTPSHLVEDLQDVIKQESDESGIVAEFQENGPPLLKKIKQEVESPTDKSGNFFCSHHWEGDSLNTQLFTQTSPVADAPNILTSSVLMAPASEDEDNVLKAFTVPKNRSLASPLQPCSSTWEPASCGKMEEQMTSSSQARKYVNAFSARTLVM
# Outline: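 In this HepG2 transient-transfection format, cis-regulated reporter mRNA is quantified 24 h post-dosing by RT-PCR with capillary electrophoresis, fitted bidirectionally to DMSO baseline.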
# [9] = target: Nuclear respiratory factor 1 (Homo sapiens) (UniProt Q16656); test: ATG_NRF1_CIS: Attagene CIS-FACTORIAL HepG2 Assay for human Nuclear Respiratory Factor 1 (NRF1) Orphan Gene (AID 2282987); settings: HepG2 NRF1 cis-element reporter, Attagene multiplex; actives raise or lower the signal
# Nuclear respiratory factor 1 (Homo sapiens), sequence (Q16656 whole entry, looked up): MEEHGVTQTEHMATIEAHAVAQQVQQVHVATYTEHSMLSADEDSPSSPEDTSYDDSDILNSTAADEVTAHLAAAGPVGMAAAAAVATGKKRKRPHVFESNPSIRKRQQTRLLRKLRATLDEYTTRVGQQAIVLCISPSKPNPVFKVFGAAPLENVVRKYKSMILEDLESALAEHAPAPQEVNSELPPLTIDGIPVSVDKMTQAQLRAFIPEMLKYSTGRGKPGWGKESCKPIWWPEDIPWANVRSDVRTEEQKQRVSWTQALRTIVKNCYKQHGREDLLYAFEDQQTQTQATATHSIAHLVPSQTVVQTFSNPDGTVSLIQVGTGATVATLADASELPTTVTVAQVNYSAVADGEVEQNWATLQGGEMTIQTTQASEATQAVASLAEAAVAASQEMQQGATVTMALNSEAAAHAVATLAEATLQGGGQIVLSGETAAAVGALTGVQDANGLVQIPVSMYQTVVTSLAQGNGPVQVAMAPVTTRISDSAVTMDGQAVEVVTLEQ
# Outline: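 Using DMSO as baseline, gain- or loss-of-signal was fitted for reporter mRNA levels in HepG2 cells transiently transfected with cis-regulated reporter units. Samples were taken 24 h after dosing and read by RT-PCR with capillary electrophoresis.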
# [10] = target: Estrogen receptor (Homo sapiens) (UniProt P03372); test: ATG_ERa_TRANS: Attagene TRANS-FACTORIAL HepG2 Assay for human Estrogen Receptor alpha (ERa) (AID 2282970; active means hit-call score of the fitted dose curve at least 0.9, where 1 is the maximum); settings: HepG2 Attagene TRANS ERa GAL4 reporter, mRNA
# Estrogen receptor (Homo sapiens), sequence (P03372 whole entry, looked up, the tested form may be a part): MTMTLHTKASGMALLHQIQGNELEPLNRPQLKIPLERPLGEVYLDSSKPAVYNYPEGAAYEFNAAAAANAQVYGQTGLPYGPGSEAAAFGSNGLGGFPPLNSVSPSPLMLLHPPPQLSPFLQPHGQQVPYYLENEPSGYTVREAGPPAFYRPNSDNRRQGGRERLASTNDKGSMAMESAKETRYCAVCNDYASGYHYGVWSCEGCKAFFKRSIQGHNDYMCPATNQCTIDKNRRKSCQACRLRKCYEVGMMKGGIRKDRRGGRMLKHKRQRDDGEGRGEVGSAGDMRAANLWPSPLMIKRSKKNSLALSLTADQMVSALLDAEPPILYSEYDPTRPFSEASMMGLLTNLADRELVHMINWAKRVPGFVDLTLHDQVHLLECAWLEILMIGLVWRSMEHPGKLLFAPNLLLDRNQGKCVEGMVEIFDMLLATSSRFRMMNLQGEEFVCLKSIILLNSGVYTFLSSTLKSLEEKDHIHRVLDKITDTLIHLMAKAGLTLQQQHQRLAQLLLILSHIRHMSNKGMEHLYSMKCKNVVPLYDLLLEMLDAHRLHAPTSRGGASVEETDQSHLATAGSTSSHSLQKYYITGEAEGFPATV
# Outline: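 Human liver HepG2, transient transfection of multiple GAL4-UAS reporter units; TRANS format (exogenous NR-Gal4 chimera). 24 h dosing. Readout: reporter mRNA, RT-PCR, 6-FAM primer extension, HpaI digest, capillary electrophoresis. Positive direction vs DMSO.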
# [11] = ATG_M_06_TRANS: Attagene TRANS-FACTORIAL HepG2 Assay for M06 Transcription Factor (Internal Marker) (AID 2282983; active means hit-call score of the fitted dose curve at least 0.9, where 1 is the maximum;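 further: reporter transcript level by RT-PCR then capillary electrophoresis fluorescence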); settings: HepG2 Attagene TRANS M06 internal marker reporter
# Outline: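 Transfect HepG2 with MRTUs → dose compounds 24 h → isolate RNA, oligo(dT) RT → PCR with reporter primers → 6-FAM primer extension → HpaI digest → CE fragment analysis. Positive direction vs DMSO.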
# [12] = ATG_M_32_TRANS: Attagene TRANS-FACTORIAL HepG2 Assay for M32 Transcription Factor (Internal Marker) (AID 2282984; active means hit-call score of the fitted dose curve at least 0.9, where 1 is the maximum;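 further: transcript level of a background control reporter unit measured by RT-PCR and capillary electrophoresis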); settings: HepG2 Attagene TRANS M32 internal marker reporter
# Outline: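 HepG2 cells transiently transfected with multiple GAL4-UAS reporter transcription units, dosed for 24 hours; reporter mRNA quantified by RT-PCR, 6-FAM primer extension, HpaI digestion and capillary electrophoresis. Gain-of-signal fitted versus DMSO baseline; internal background-control marker.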
# [13] = target: Steroid hormone receptor ERR1 (Homo sapiens) (UniProt P11474); test: ATG_ERRa_TRANS: Attagene TRANS-FACTORIAL HepG2 Assay for human Estrogen-Related Receptor alpha (ERRa) (AID 2282971; active means hit-call score of the fitted dose curve at least 0.9, where 1 is the maximum); settings: HepG2 Attagene TRANS reporter, ERRa transactivation
# Steroid hormone receptor ERR1 (Homo sapiens), sequence (P11474 whole entry, looked up, the tested form may be a part): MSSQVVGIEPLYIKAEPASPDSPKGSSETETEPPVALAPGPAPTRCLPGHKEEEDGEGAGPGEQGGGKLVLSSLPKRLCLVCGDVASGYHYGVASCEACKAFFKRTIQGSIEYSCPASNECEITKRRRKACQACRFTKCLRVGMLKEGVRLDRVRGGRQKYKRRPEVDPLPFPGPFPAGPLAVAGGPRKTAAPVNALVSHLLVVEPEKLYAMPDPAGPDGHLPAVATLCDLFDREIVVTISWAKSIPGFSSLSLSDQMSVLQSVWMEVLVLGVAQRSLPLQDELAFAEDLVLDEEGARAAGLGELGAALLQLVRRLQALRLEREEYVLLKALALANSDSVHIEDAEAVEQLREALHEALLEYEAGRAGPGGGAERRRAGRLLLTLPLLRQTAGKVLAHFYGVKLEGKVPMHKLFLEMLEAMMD
# Outline: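 Reporter transcript induction was quantified by RT-PCR and capillary electrophoresis of FAM-labelled, HpaI-cut products after 24 h treatment of HepG2 cells carrying transiently transfected GAL4-UAS reporter units and an exogenous ERRa-Gal4 fusion; activity scored as increase over DMSO.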
# [14] = target: Oxysterols receptor LXR-alpha (Homo sapiens) (UniProt Q13133); test: ATG_LXRa_TRANS: Attagene TRANS-FACTORIAL HepG2 Assay for human Liver X Receptor alpha (LXRa) (AID 2282980; active means hit-call score of the fitted dose curve at least 0.9, where 1 is the maximum); settings: HepG2 Attagene TRANS reporter, LXRa transactivation
# Oxysterols receptor LXR-alpha (Homo sapiens), sequence (Q13133 whole entry, looked up, the tested form may be a part): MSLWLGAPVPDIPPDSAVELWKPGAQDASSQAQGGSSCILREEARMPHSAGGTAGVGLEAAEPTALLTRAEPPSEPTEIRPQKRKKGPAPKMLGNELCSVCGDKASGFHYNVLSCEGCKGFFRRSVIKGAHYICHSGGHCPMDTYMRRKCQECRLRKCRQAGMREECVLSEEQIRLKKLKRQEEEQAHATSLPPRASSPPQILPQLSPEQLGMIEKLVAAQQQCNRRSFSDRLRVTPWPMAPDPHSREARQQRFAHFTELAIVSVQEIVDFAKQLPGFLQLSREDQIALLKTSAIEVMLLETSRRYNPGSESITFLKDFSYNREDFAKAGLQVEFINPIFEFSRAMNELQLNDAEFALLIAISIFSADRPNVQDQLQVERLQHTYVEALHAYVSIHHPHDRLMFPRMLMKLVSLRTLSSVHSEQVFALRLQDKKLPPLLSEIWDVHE
# Outline: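 Transfect HepG2 with GAL4-UAS multiplex reporter constructs (TRANS format, chimeric receptor-GAL4); treat 24 h; extract RNA, reverse-transcribe, PCR-amplify, FAM-label, HpaI-digest; resolve fragments by capillary electrophoresis. Upward response vs DMSO.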
# [15] = target: Estrogen-related receptor gamma (Homo sapiens) (UniProt P62508); test: ATG_ERRg_TRANS: Attagene TRANS-FACTORIAL HepG2 Assay for human Estrogen-Related Receptor gamma (ERRg) (AID 2282977; active means hit-call score of the fitted dose curve at least 0.9, where 1 is the maximum;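 further: hits increase reporter signal over DMSO so potencies reflect activators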); settings: HepG2 Attagene TRANS reporter, ERRg transactivation
# Estrogen-related receptor gamma (Homo sapiens), sequence (P62508 whole entry, looked up, the tested form may be a part): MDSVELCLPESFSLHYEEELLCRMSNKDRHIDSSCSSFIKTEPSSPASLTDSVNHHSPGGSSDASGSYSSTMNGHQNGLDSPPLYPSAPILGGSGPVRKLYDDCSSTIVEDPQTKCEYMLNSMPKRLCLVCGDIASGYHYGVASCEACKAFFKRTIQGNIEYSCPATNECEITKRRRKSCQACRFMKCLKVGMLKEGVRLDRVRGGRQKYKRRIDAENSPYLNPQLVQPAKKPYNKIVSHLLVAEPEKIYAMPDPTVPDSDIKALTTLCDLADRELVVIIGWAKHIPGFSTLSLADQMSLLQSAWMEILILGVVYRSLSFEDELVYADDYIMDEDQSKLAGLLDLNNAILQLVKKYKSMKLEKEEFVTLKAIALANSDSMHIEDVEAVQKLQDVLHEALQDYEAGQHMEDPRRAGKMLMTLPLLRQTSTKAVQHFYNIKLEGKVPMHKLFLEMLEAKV
# Outline: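 HepG2 cells transiently transfected with multiplexed GAL4-UAS reporter units and chimeric NR-Gal4 constructs were exposed to test chemicals for 24 h. Reporter mRNA was measured by RT-PCR, 6-FAM primer extension, HpaI digestion and capillary electrophoresis; gain-of-signal versus DMSO.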
# [16] = target: Oxysterols receptor LXR-beta (Homo sapiens) (UniProt P55055); test: ATG_LXRb_TRANS: Attagene TRANS-FACTORIAL HepG2 Assay for human Liver X Receptor beta (LXRb) (AID 2282981; active means hit-call score of the fitted dose curve at least 0.9, where 1 is the maximum); settings: HepG2 Attagene TRANS GAL4-LXRb reporter, mRNA
# Oxysterols receptor LXR-beta (Homo sapiens), sequence (P55055 whole entry, looked up, the tested form may be a part): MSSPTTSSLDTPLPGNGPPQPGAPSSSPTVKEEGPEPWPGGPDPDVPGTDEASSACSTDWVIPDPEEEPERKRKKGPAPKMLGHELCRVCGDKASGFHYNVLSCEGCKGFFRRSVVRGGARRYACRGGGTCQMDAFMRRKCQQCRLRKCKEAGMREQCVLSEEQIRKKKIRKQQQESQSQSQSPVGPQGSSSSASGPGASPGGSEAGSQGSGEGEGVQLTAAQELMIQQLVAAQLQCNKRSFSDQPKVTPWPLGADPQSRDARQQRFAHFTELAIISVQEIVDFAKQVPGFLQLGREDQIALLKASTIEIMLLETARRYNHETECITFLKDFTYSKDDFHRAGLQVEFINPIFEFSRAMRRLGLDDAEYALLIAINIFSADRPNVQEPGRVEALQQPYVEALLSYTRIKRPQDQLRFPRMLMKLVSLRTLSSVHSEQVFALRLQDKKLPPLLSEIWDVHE
# Outline: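 HepG2 cells transiently transfected with multiple reporter transcription units carrying chimeric NR-Gal4 proteins acting on GAL4-UAS reporters; compound exposure 24 h. Reporter mRNA quantified by RT-PCR, 6-FAM labelling, HpaI digestion and capillary electrophoresis; gain of signal versus DMSO.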
# [17] = target: Glucocorticoid receptor (Homo sapiens) (UniProt P04150); test: ATG_GR_TRANS: Attagene TRANS-FACTORIAL HepG2 Assay for human Glucocorticoid Receptor (GR) (AID 2282978; active means hit-call score of the fitted dose curve at least 0.9, where 1 is the maximum;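 further: activators score as hits since higher reporter transcript over DMSO is fitted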); settings: HepG2 Attagene TRANS GR reporter, mRNA transcription
# Outline: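 Exogenous NR-GAL4 fusion activity was assessed through induced GAL4-UAS reporter transcripts in transfected human HepG2 cells, quantified after 24 h by RT-PCR and fluorescent capillary electrophoresis with DMSO as baseline.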
# [18] = target: Nuclear receptor subfamily 1 group I member 3 (Homo sapiens) (UniProt Q14994); test: ATG_CAR_TRANS: Attagene TRANS-FACTORIAL HepG2 Assay for human Constitutive Androstane Receptor (CAR) (AID 2282969; active means hit-call score of the fitted dose curve at least 0.9, where 1 is the maximum;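 further: activators raise reporter mRNA above DMSO so AC50 marks induction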); settings: HepG2 Attagene TRANS-FACTORIAL CAR reporter
# Outline: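 HepG2 cells transiently transfected with multiplexed GAL4-UAS reporter units expressing chimeric NR-Gal4 proteins; compound exposure 24 h. Reporter mRNA measured by RT-PCR, 6-FAM labelling, HpaI digestion and capillary electrophoresis; gain-of-signal fitted against DMSO baseline.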
# [19] = target: Nuclear receptor subfamily 4 group A member 2 (Homo sapiens) (UniProt P43354); test: ATG_NURR1_TRANS: Attagene TRANS-FACTORIAL HepG2 Assay for human Nuclear Receptor Related Protein 1 (NURR1) (AID 2282985; active means hit-call score of the fitted dose curve at least 0.9, where 1 is the maximum); settings: HepG2 Attagene TRANS reporter, mRNA readout
# Outline: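 HepG2 cells transiently transfected with GAL4-UAS reporter units and chimeric NR-Gal4 constructs; chemical exposure 24 h. Reporter mRNA quantified by RT-PCR, fluorescent labelling and capillary electrophoresis; gain of signal fitted relative to DMSO baseline.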
# [20] = target: Bile acid receptor (Homo sapiens) (UniProt Q96RI1); test: ATG_FXR_TRANS: Attagene TRANS-FACTORIAL HepG2 Assay for Farnesoid X Receptor (FXR) (AID 2282979; active means hit-call score of the fitted dose curve at least 0.9, where 1 is the maximum;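 further: hits raise reporter mRNA above DMSO so AC50 marks FXR activation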); settings: HepG2 Attagene TRANS FXR-GAL4 reporter transcription
# Bile acid receptor (Homo sapiens), sequence (Q96RI1 whole entry, looked up, the tested form may be a part): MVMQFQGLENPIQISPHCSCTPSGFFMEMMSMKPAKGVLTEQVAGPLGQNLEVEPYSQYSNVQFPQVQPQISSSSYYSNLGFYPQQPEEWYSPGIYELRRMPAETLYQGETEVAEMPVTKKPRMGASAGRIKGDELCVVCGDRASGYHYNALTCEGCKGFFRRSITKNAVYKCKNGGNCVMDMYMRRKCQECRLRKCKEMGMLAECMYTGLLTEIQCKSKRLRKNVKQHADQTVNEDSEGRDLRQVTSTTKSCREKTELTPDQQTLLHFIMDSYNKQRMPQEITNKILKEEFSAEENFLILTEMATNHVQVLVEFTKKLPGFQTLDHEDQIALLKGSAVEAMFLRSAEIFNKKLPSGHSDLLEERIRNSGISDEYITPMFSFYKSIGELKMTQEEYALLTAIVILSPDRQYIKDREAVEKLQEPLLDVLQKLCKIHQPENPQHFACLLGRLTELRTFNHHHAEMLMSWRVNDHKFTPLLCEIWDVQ
# Outline: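 Transient transfection of HepG2 with multiplexed GAL4-UAS reporter units; exogenous FXR-GAL4 chimera. Dose 24 h → TriZol RNA → oligo(dT) RT → PCR, 6-FAM primer extension, HpaI cut → CE. Gain vs DMSO.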
smiles,measurement,setting,value
Cc1occc(=O)c1O,outcome,[1],inactive
same,outcome,[2],inactive
same,outcome,[3],inactive
same,outcome,[4],inactive
same,outcome,[5],inactive
same,outcome,[6],inactive
same,outcome,[7],inactive
same,outcome,[8],inactive
same,outcome,[9],inactive
Oc1ccc(O)cc1,outcome,[1],inactive
same,outcome,[2],inactive
same,outcome,[3],inactive
same,AC50,[10],59.9 µM (active)
same,AC50,[4],114 µM (active)
same,outcome,[7],inactive
same,outcome,[11],inactive
same,outcome,[12],inactive
same,outcome,[8],inactive
same,outcome,[9],inactive
CC(C)NCC(O)c1ccc(O)c(O)c1 (stereo not drawn),outcome,[1],inactive
same,outcome,[2],inactive
same,outcome,[3],inactive
same,outcome,[13],inactive
same,outcome,[4],inactive
same,outcome,[6],inactive
same,outcome,[14],inactive
same,outcome,[11],inactive
same,outcome,[8],inactive
same,outcome,[9],inactive
Cc1cc(SC2=C(O)C[C@@](CCc3ccc(N)cc3)(C(C)C)OC2=O)c(C(C)(C)C)cc1CO,outcome,[1],inactive
same,outcome,[2],inactive
same,AC50,[3],5.63 µM (active)
same,outcome,[13],inactive
same,outcome,[4],inactive
same,outcome,[5],inactive
same,outcome,[15],inactive
same,outcome,[16],inactive
same,outcome,[12],inactive
same,outcome,[8],inactive
same,outcome,[9],inactive
CCCCCCCCCC[N+](C)(C)[O-],outcome,[1],inactive
same,outcome,[2],inactive
same,outcome,[3],inactive
same,outcome,[13],inactive
same,outcome,[4],inactive
same,outcome,[5],inactive
same,outcome,[15],inactive
same,outcome,[17],inactive
same,outcome,[14],inactive
same,outcome,[16],inactive
same,outcome,[12],inactive
same,outcome,[8],inactive
same,outcome,[9],inactive
CO[C@@H]1COCC[C@@H]1N[C@@H]1CC[C@@](C(=O)N2CCc3ncc(C(F)(F)F)cc3C2)(C(C)C)C1,outcome,[1],inactive
same,outcome,[2],inactive
same,outcome,[3],inactive
same,outcome,[4],inactive
same,outcome,[5],inactive
same,outcome,[6],inactive
same,outcome,[8],inactive
same,outcome,[9],inactive
CC(=O)[C@@]1(O)CC[C@H]2[C@@H]3CCC4=CC(=O)CC[C@]4(C)[C@H]3CC[C@@]21C,outcome,[1],inactive
same,outcome,[2],inactive
same,outcome,[3],inactive
same,outcome,[4],inactive
same,outcome,[5],inactive
same,outcome,[6],inactive
same,outcome,[14],inactive
same,outcome,[7],inactive
same,outcome,[11],inactive
same,outcome,[12],inactive
same,outcome,[8],inactive
same,outcome,[9],inactive
Nc1nc(=S)c2[nH]cnc2[nH]1,outcome,[1],inactive
same,outcome,[2],inactive
same,outcome,[18],inactive
same,outcome,[10],inactive
same,outcome,[4],inactive
same,outcome,[14],inactive
same,outcome,[16],inactive
same,outcome,[7],inactive
same,outcome,[11],inactive
same,outcome,[8],inactive
same,outcome,[9],inactive
CC(C)c1cccc(C(C)C)c1NC(=O)NS(=O)(=O)c1cc(C(C)(C)O)co1,outcome,[1],inactive
same,outcome,[2],inactive
same,AC50,[3],29.7 µM (active)
same,outcome,[4],inactive
same,outcome,[6],inactive
same,outcome,[16],inactive
same,outcome,[7],inactive
same,outcome,[11],inactive
same,outcome,[19],inactive
same,outcome,[8],inactive
same,outcome,[9],inactive
C/C=C/c1ccc(OC)cc1,outcome,[1],inactive
same,outcome,[2],inactive
same,outcome,[4],inactive
same,outcome,[5],inactive
same,outcome,[7],inactive
same,outcome,[8],inactive
same,outcome,[9],inactive
CCCCCCC(CCCCCCCCCCC(=O)OCC(COC(C)=O)OC(C)=O)OC(C)=O (stereo not drawn),outcome,[1],inactive
same,outcome,[2],inactive
same,outcome,[3],inactive
same,outcome,[4],inactive
same,outcome,[20],inactive
same,outcome,[11],inactive
same,outcome,[8],inactive
same,outcome,[9],inactive
O=C(O)c1cccnc1,outcome,[1],inactive
same,outcome,[2],inactive
same,outcome,[18],inactive
same,AC50,[4],25.2 µM (active)
same,outcome,[4],inactive
same,outcome,[5],inactive
same,outcome,[6],inactive
same,outcome,[20],inactive
same,outcome,[11],inactive
same,outcome,[12],inactive
same,outcome,[8],inactive
same,outcome,[9],inactive
